# Laboratory results: PubChem BioAssay AID1508637 (National Center for Advancing Translational Sciences (NCATS), 2021)
# Inconclusive results are not listed. Activity calls are given as the source filed them. Calls follow the shape of the dose curve; as a rule, active = well fitted inhibition curve with a large enough effect; inconclusive = small, poorly fitted or top-dose-only effect; inactive = flat fitted curve, though single readings scatter.
# Assay: qHTS for characterization and localization of zebrafish homologs of the human ABCB1 multidrug transporter: empty vector transfected cells
# Conditions: empty vector transfected control cells, CellTiter-Glo luminescence viability, 72 h; series mostly up to 46.1 µM; activity change, negative = inhibition: at the top concentration
# Method in brief: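 Empty-vector, P-gp-overexpressing MDR-19 and zebrafish abcb4- or abcb5-transfected cells were exposed to ~90 P-gp substrates at varying concentrations for 72 h at 37C. Viability was read by CellTiter-Glo luminescence; cytotoxic meant inhibitory curve class, >50% maximal response and AC50 < 10 uM.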
SMILES,Potency,"activity change, negative = inhibition"
CN(C)CCN(C)C(=O)c1ccc(NC(=O)Nc2ccc(-c3nc(N4CCOCC4)c4ccn(CC(F)(F)F)c4n3)cc2)cc1,264 nM (active),–
C#Cc1cccc(Nc2ncnc3cc(OC)c(OCCCCCCC(=O)NO)cc23)c1,2960 nM (active),–
CC(NCc1ccc2c(c1)nc(NC(=O)c1ccc(-c3cn[nH]c3)s1)n2CC(C)(C)O)C(C)(C)C (configuration not stated),332 nM (active),–
Cc1ccc(-c2ncn(-c3ccc(Nc4nccc(-c5cccc(N6CCOCC6)c5)n4)cc3)n2)cn1,3320 nM (active),–
Cc1cc(Nc2cc(N3CCN(C)CC3)nc(Sc3ccc(NC(=O)C4CC4)cc3)n2)n[nH]1,6620 nM (active),–
C[C@@H]1O[C@@H](O[C@H]2[C@H](O)[C@@H](O)[C@H](O[C@H]3[C@H](O[C@H]4CC[C@@]5(C)C(=CC[C@@H]6C5CC[C@]5(C)[C@@H]7[C@H](C[C@@H]65)O[C@]5(CC[C@@](C)(CO[C@@H]6O[C@H](CO)[C@@H](O)[C@H](O)[C@H]6O)O5)[C@H]7C)C4)O[C@H](CO)[C@@H](O)[C@@H]3O)O[C@@H]2CO)[C@H](O)[C@H](O)[C@H]1O (some centres not stated),353 nM (active),–
CCc1c(O)cc(O)c(C(=O)c2ccc(OCCN3CCOCC3)c(OC)c2)c1CC(=O)N(CCOC)CCOC,743 nM (active),–
CCN(CC)Cc1ccc(C(=O)N(CCc2ccccc2OC)[C@@H]2CCNC2)cc1,–,0% (inactive)
CO[C@H]1/C=C/C=C/C=C/C[C@H](OC(=O)[C@@H](C)NC(=O)C2CCCCC2)[C@H](C)[C@@H](O)/C(C)=C/CCc2cc(O)cc(c2)NC(=O)C1,277 nM (active),–
COc1cc(C(=O)NC2CCN(C)CC2)ccc1Nc1ncc2c(n1)N(C1CCCC1)CC(F)(F)C(=O)N2C,41.8 nM (active),–
Oc1ccc(-c2ccc(-c3cc(Nc4cccc(CNC5CC5)c4)n[nH]3)cc2)c(O)c1,2960 nM (active),–
Cc1ccc(C(=O)N(CCCN)C(c2nc3cc(Cl)ccc3c(=O)n2Cc2ccccc2)C(C)C)cc1 (configuration not stated),1180 nM (active),–
Cc1[nH]c2ccccc2c1CCNCc1ccc(/C=C/C(=O)NO)cc1,235 nM (active),–
C[C@@H]1O[C@@H](O[C@H]2[C@@H](OC(=O)[C@]34CCC(C)(C)CC3C3=CCC5[C@@]6(C)C[C@H](O)[C@H](O[C@@H]7O[C@H](CO)[C@@H](O)[C@H](O)[C@H]7O[C@@H]7OC[C@@H](O)[C@H](O)[C@H]7O)[C@@](C)(C(=O)O)C6CC[C@@]5(C)[C@]3(C)CC4)OC[C@H](O)[C@@H]2O)[C@H](O)[C@H](O)[C@H]1O[C@@H]1OC[C@@H](O)[C@H](O)[C@H]1O (some centres not stated),1980 nM (active),–
CN(C)c1ccc(C(=C2C=CC(=[N+](C)C)C=C2)c2ccc(N(C)C)cc2)cc1,590 nM (active),–
CN(C)C1CCN(C(=O)c2ccc(NC(=O)Nc3ccc(-c4nc(N5CCOCC5)nc(N5CCOCC5)n4)cc3)cc2)CC1,469 nM (active),–
CCn1nnc2c(N3CCOCC3)nc(-c3ccc(NC(=O)Nc4ccc(C(=O)N5CCN(C)CC5)cc4)cc3)nc21,332 nM (active),–
